The values that follow come from PubChem BioAssay (NCI).

A short description of assay [1]: NCI Yeast Anticancer Drug Screen. Data for the rad50 strain (AID 155).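 Further: 0% = growth of vehicle-only cultures of the same strain.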 To be noted: S. cerevisiae rad50 strain growth inhibition; at 50.0 µM; stronger effect = higher value. The procedure, abridged:
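Compounds were tested on a yeast strain with an engineered DNA damage repair alteration; the reported value is growth inhibition normalised to vehicle treatment.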

Assay [2] can be described thus: NCI Yeast Anticancer Drug Screen. Data for the mec2-1 strain (AID 157). To be noted: S. cerevisiae mec2-1 strain, at 50.0 µM, stronger effect = higher value. In a few lines:
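Compounds were applied to mec2-1 yeast cells. Their growth was then compared with that of vehicle-treated cultures to give growth inhibition.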

Assay [3] can be described thus: NCI Yeast Anticancer Drug Screen. Data for the sgs1 mgt1 strain (AID 161).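 Further: 0% = growth of cultures given vehicle only.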 To be noted: S. cerevisiae sgs1 mgt1 strain, at 50.0 µM, stronger effect = higher value. In a few lines: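 Growth of a repair-deficient yeast mutant was monitored after compound treatment and expressed as inhibition relative to vehicle-treated cultures.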
Assay [4] in a line: NCI Yeast Anticancer Drug Screen. Data for the cln2 rad14 strain (AID 165).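 Further: 0% = growth equal to vehicle treated cultures.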 To be noted: S. cerevisiae cln2 rad14 strain, at 50.0 µM, stronger effect = higher value. The procedure, abridged:
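Strain: cln2 rad14 yeast, altered in cell cycle control and DNA damage repair. Read-out: growth inhibition vs vehicle.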

A short description of assay [5]: NCI Yeast Anticancer Drug Screen. Data for the bub3 strain (AID 167). To be noted: S. cerevisiae bub3 mutant strain, at 50.0 µM, stronger effect = higher value. In a few lines: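 Growth of a checkpoint-deficient yeast mutant is measured after compound exposure. Values represent inhibition relative to vehicle.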
A short description of assay [6]: NCI Yeast Anticancer Drug Screen. Data for the mlh1 rad18 strain (AID 175). To be noted: S. cerevisiae mlh1 rad18 strain growth inhibition; at 50.0 µM; stronger effect = higher value. The procedure, abridged: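 A repair-deficient yeast strain is exposed to test compound, and growth is scored relative to vehicle-treated controls.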

SMILES strings stand for the structures. About 79,000 compounds went through this panel and 15% of them were active in at least one assay; those are over-represented in the sample as a whole. Unmarked numbers belong to inactive results. Active and inactive are the calls of the source. No stated cut-off is given here; in the data, active means growth inhibition above about 70%; inactive means the rest.

As to `COc1ncnc2ncn(C)c12`, the growth inhibition was 4.9% in assay [1]; 18% in assay [2]; -1.25% in assay [3]; -12.9% in assay [4]; 6.95% in assay [5]; 0.2% in assay [6].
Take `NCCCNCCCCNCCCNCc1c2ccccc2c(CNCCCNCCCCNCCCN)c2ccccc12`: the growth inhibition is 90.7% (active) in assay [1]; 93.1% (active) in assay [2]; 93.2% (active) in assay [3]; 91.9% (active) in assay [4]; 91.8% (active) in assay [5]; 90.8% (active) in assay [6].
`CCCCCC(Nc1nncs1)Nc1nncs1`: the growth inhibition in assay [1] was -4.2%; in assay [2] it was -20.5%; in assay [3], 14.9%; in assay [4], 6.1%; in assay [5], 8.4%; in assay [6] it was 12.6%.
`CCCC(=O)OCc1ccc(Cl)cc1`: the growth inhibition in assay [1] is 24.6%; in assay [2], 12.8%; in assay [3] it was 6.9%; in assay [4], 5.15%; in assay [5], 6.55%; in assay [6] it was 3.35%.
As to `COc1ccc(C(=O)OCc2ccccc2CN2CCOCC2)cc1`, the growth inhibition in assay [1] is 0.75%; in assay [2], 12.5%; in assay [3], -8.45%; in assay [4], 30.3%; in assay [5], -4.9%; in assay [6], -26.4%.
As for `CC(=O)C(C(C)=O)C(c1cccnc1)C(C(C)=O)C(C)=O`, the growth inhibition in assay [1] was 2.7%; in assay [2] it was 0.65%; in assay [3], 10%; in assay [4], 0.1%; in assay [5], 25.3%; in assay [6], -10.5%.
Turning to `COc1ccc(C(C#N)Cc2ccccc2)c([N+](=O)[O-])c1` (stereo not drawn), the growth inhibition in assay [1] is 17.6%; in assay [2], -5.75%; in assay [3], 4.8%; in assay [4] it was -34.2%; in assay [5], 0.45%; in assay [6], 16.4%.
For `CCCCCCCC(=O)C(C)C`, the growth inhibition in assay [1] was 7.55%; in assay [2], 5.85%; in assay [3] it was 11.8%; in assay [4], 4.4%; in assay [5] it was 9.6%; in assay [6], 4.35%.
As to `O=C(ON=C1c2ccccc2C(Br)C(Br)c2ccccc21)c1ccccc1` (stereo not drawn), the growth inhibition in assay [1] is 38%; in assay [2], 16.9%; in assay [3], 35.7%; in assay [4], 17.6%; in assay [5], 49%; in assay [6] it was 30.6%.
As to `CCCCCC(CN(C)C)C(O)CCc1ccc(Cl)c(Cl)c1` (stereo not drawn), the growth inhibition in assay [1] was 98.5% (active); in assay [2] it was 79.2% (active); in assay [3], 98% (active); in assay [4] it was 98.5% (active); in assay [5] it was 80.5% (active); in assay [6], 98.6% (active).
Take `COc1ccc(Cl)cc1Cl`: the growth inhibition is 6.8% in assay [1]; -6.45% in assay [2]; -98% in assay [3]; 14.2% in assay [4]; 14.1% in assay [5]; 26.6% in assay [6].
Regarding `CCOC(=O)C1C(=O)CC1(C)C` (stereo not drawn), the growth inhibition in assay [1] is 12.2%; in assay [2], 6.9%; in assay [3] it was 12.2%; in assay [4] it was 36%; in assay [5], 25.9%; in assay [6], 21.8%.
In the case of `COc1ccc(Cl)cc1NC(=O)c1cccc([N+](=O)[O-])c1`, the growth inhibition was -2.45% in assay [1]; 0.7% in assay [2]; 12.9% in assay [3]; -13.9% in assay [4]; 16.9% in assay [5]; -1.25% in assay [6].
Regarding `CC(CN(C)C)C(/C=C/c1ccccc1)=N\Nc1ccccc1` (stereo not drawn), the growth inhibition in assay [1] was -5.7%; in assay [2], 23.4%; in assay [3] it was 7.85%; in assay [4], -6.3%; in assay [5], -2.1%; in assay [6], 3.25%.
Turning to `C/C=C/[C@@H]1[C@H]2C(=O)[C@]3(Cl)[C@@H](/C=C/C)[C@@H]3C(=O)[C@@]12Cl`, the growth inhibition is 5.05% in assay [1]; 6.1% in assay [2]; 6.45% in assay [3]; 12.8% in assay [4]; 10% in assay [5]; 29.6% in assay [6].
Take `Nc1nc2c(c(-c3ccc(Cl)cc3)n1)CN(CCCC(=O)O)C2=O`: the growth inhibition in assay [1] was -1.8%; in assay [2] it was 13.9%; in assay [3] it was 7.4%; in assay [4], -0.15%; in assay [5] it was 2.35%; in assay [6], 10.7%.
`CCCCCCNC(=O)NC`: the growth inhibition in assay [1] is -2.3%; in assay [2] it was -11.5%; in assay [3], -16.8%; in assay [4], -36.2%; in assay [5], -21.1%; in assay [6], -7.05%.
Turning to `C=Cc1c(Cl)cccc1Cl`, the growth inhibition in assay [1] was 0.25%; in assay [2] it was -8.85%; in assay [3], -5.55%; in assay [4] it was 3.5%; in assay [5] it was -18.6%; in assay [6], -11.3%.
On to `O=C(O)CC(Nc1ncccn1)C(=O)O` (stereo not drawn), for which the growth inhibition in assay [1] was 3.05%; in assay [2], 6%; in assay [3] it was 10.7%; in assay [4], 24.1%; in assay [5], -6.1%; in assay [6] it was 5.4%.
Regarding `CC(=O)OC12C3C4C1C1C2C3C41OC(C)=O` (stereo not drawn), the growth inhibition is -4.95% in assay [1]; 11.8% in assay [2]; -24.1% in assay [3]; 0.9% in assay [4]; -16.4% in assay [5]; -7.5% in assay [6].
Turning to `CNC(=O)n1cnc2ccccc21`, the growth inhibition was 33.2% in assay [1]; 30.4% in assay [2]; 37% in assay [3]; 13.1% in assay [4]; 60% in assay [5]; 25.3% in assay [6].
Take `CCN(CC)C(=O)c1ccc[n+](Cc2ccc(Cl)c(Cl)c2)c1`: the growth inhibition in assay [1] is 3.15%; in assay [2] it was -8.25%; in assay [3], -8.75%; in assay [4] it was 6.45%; in assay [5], 1.2%; in assay [6], 9.25%.
With `CCOC(=O)/C(N=Nc1ccc(O)cc1)=C(\C)O`, the growth inhibition in assay [1] was -6.4%; in assay [2] it was 28.4%; in assay [3] it was 17.7%; in assay [4] it was 24.9%; in assay [5] it was -1.2%; in assay [6], -0.65%.
As to `CCC(CC)C1CC[N-]CC1.CCC(CC)C1CC[N-]CC1.CCC(CC)C1CC[N-]CC1.CCC(CC)C1CC[N-]CC1.N#C[S-].N#C[S-].[Co]`, the growth inhibition is 16.4% in assay [1]; 15.1% in assay [2]; 3.1% in assay [3]; 13.8% in assay [4]; 19.4% in assay [5]; 29.7% in assay [6].
`C=CCc1ccc(C)c(C)c1O`: the growth inhibition was 24.4% in assay [1]; 3.55% in assay [2]; 21.8% in assay [3]; 19.1% in assay [4]; 5.55% in assay [5]; 12.8% in assay [6].
For the compound `COc1cc(/C=C2\CCC(CN(C)C)C2=O)ccc1OC(=O)c1ccccc1` (stereo not drawn), the growth inhibition in assay [1] is 86.6% (active); in assay [2] it was 91.1% (active); in assay [3] it was 86% (active); in assay [4], 89.1% (active); in assay [5], 85.2% (active); in assay [6], 89.7% (active).
Regarding `COc1ccc2c(c1OC)C(O)N1CCc3cc4c(cc3C1=C2C(=O)c1ccccc1)OCO4` (stereo not drawn), the growth inhibition in assay [1] is 6.75%; in assay [2] it was 14.2%; in assay [3], 0.5%; in assay [4] it was -5.3%; in assay [5], 28.1%; in assay [6], 22.8%.
Regarding `O=C(O)Cc1c(O)ccc2ccccc12`, the growth inhibition in assay [1] was -32.7%; in assay [2], -16.3%; in assay [3], -34.5%; in assay [4], -29.8%; in assay [5], -38.6%; in assay [6], -3.7%.
In the case of `COC1(CCO)CC=CCC1(CCO)OC` (stereo not drawn), the growth inhibition in assay [1] was -2.45%; in assay [2] it was -20.4%; in assay [3], -19.3%; in assay [4], 13.3%; in assay [5], -19.4%; in assay [6] it was -7.9%.
On to `Cc1noc(NS(=O)(=O)c2ccc(NC(=S)/N=C/C(C(=O)c3ccccc3)=C(\O)c3ccccc3)cc2)c1C`, for which the growth inhibition was 10.7% in assay [1]; 0.55% in assay [2]; 18.7% in assay [3]; -7.4% in assay [4]; -5.15% in assay [5]; 13.7% in assay [6].
With `O=S(=O)(N/N=C/c1ccncc1)c1ccccc1`, the growth inhibition was 39.4% in assay [1]; 16.9% in assay [2]; 60.5% in assay [3]; 41.1% in assay [4]; 34.5% in assay [5]; 50.5% in assay [6].
Regarding `CC(C)C1CCC(O)CC1` (stereo not drawn), the growth inhibition in assay [1] was -14.5%; in assay [2], 1.9%; in assay [3], -3.55%; in assay [4], -32.2%; in assay [5], 10.3%; in assay [6], 9.05%.
Consider `Cn1c(=O)c2nc3sc4c(n3c2n(C)c1=O)C(=O)c1ccccc1C4=O`, for which the growth inhibition in assay [1] was -17%; in assay [2], 21.4%; in assay [3], 11.2%; in assay [4], -11.2%; in assay [5] it was -11%; in assay [6], 25.4%.
For `CCCCSCCOC(=O)Nc1ccc(Cl)cc1`, the growth inhibition in assay [1] is 98.8% (active); in assay [2], 99.3% (active); in assay [3], 98% (active); in assay [4] it was 95.7% (active); in assay [5], 99.3% (active); in assay [6], 98.8% (active).
With `COc1cc(C(O)CCBr)c(OC)cc1C` (stereo not drawn), the growth inhibition was -23.2% in assay [1]; -19.8% in assay [2]; -20.2% in assay [3]; -0.85% in assay [4]; -1.4% in assay [5]; 19.9% in assay [6].
In the case of `CC/C(CCC(=O)OC)=N/Nc1ccc([N+](=O)[O-])cc1[N+](=O)[O-]`, the growth inhibition is 4.05% in assay [1]; 7.25% in assay [2]; 6.9% in assay [3]; -22.6% in assay [4]; -5.9% in assay [5]; -10.6% in assay [6].
Take `CCOC(=O)Nc1ccc(Cl)cc1Cl`: the growth inhibition was -16.3% in assay [1]; -8.2% in assay [2]; -4.7% in assay [3]; -16.7% in assay [4]; -8.75% in assay [5]; 1.15% in assay [6].
`O=[N+]([O-])c1ccc(S(=O)(=O)c2ccc(N=Cc3ccc(C=Nc4ccc(S(=O)(=O)c5ccc([N+](=O)[O-])cc5)cc4)cc3)cc2)cc1`: the growth inhibition in assay [1] was 6.85%; in assay [2], 3.25%; in assay [3] it was 1.15%; in assay [4], -5.45%; in assay [5] it was -4.55%; in assay [6], -5.85%.
